PubChem BioAssay (NCI)
About 83,000 compounds went through this panel and 20% of them were active in at least one assay; those are over-represented in the sample as a whole.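 A percent growth of 40 corresponds to 60% growth inhibition; 0 means no net growth; -100 means all cells died. Active threshold: below 10.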 Active and inactive are the calls of the source.

Columns and labels:
Assay in all cases: NCI-60 one-dose screen, 48 h (100 = growth as untreated, 0 = no growth, -100 = all killed)
NCI-H23 lung = details: 10 µM unless noted
NCI-H226 lung = details: 10 µM unless noted
NCI-H322M lung = details: 10 µM unless noted
HOP-62 NSCLC = details: 10 µM unless noted
NCI-H460 lung = details: 10 µM unless noted
HOP-92 NSCLC = details: 10 µM unless noted
A549/ATCC NSCLC = details: 10 µM unless noted
786-0 renal = details: 10 µM unless noted
COLO 205 colon = details: 10 µM unless noted
NCI-H522 lung = details: 10 µM

Measured: growth

COc1ccc(C2=NN(C(C)=O)C(c3c(C)nn(-c4ccccc4)c3N3CCOCC3)C2)cc1 (stereo unspecified)
inactive: NCI-H23 lung 100% | NCI-H226 lung 92.1% | NCI-H322M lung 101% | HOP-62 NSCLC 87.9% | NCI-H460 lung 98.7% | HOP-92 NSCLC 86.9% | A549/ATCC NSCLC 85.5% | 786-0 renal 93% | COLO 205 colon 90.9%

O=C(COc1ccc(/C=C2\Oc3ccc4ccccc4c3C2=O)cc1)c1ccc(Cl)cc1
inactive: NCI-H23 lung 98.2% | NCI-H226 lung 106% | NCI-H322M lung 102% | HOP-62 NSCLC 105% | NCI-H460 lung 110% | HOP-92 NSCLC 97.7% | NCI-H522 lung 61.9% | 786-0 renal 106% | COLO 205 colon 124%

Nc1ncnc2c1CN(Cc1ccccc1)CC2
inactive: NCI-H23 lung 98.3% | NCI-H226 lung 113% | NCI-H322M lung 117% | HOP-62 NSCLC 106% | NCI-H460 lung 107% | HOP-92 NSCLC 87.5% | A549/ATCC NSCLC 90.3% | 786-0 renal 101% | COLO 205 colon 115%

CC(NC(=O)Oc1cccc2ccccc12)c1ccccc1 (stereo unspecified)
inactive: NCI-H23 lung 92.8% | NCI-H226 lung 99.7% | NCI-H322M lung 107% | HOP-62 NSCLC 100% | NCI-H460 lung 105% | HOP-92 NSCLC 103% | A549/ATCC NSCLC 73.1% | 786-0 renal 103% | COLO 205 colon 110%

Cc1cc(C)c(C(=O)c2cccs2)c(C)c1
inactive: NCI-H23 lung 100% | NCI-H226 lung 99.8% | NCI-H322M lung 106% | HOP-62 NSCLC 95.2% | NCI-H460 lung 109% | HOP-92 NSCLC 74.4% | NCI-H522 lung 93.3% | 786-0 renal 100% | COLO 205 colon 103%

COc1ccc(CCN2C(=O)CCC3=C2CCCC3=O)cc1OC
inactive: NCI-H23 lung 98.2% | NCI-H226 lung 105% | NCI-H322M lung 98% | HOP-62 NSCLC 95.3% | NCI-H460 lung 106% | HOP-92 NSCLC 78.2% | A549/ATCC NSCLC 106% | 786-0 renal 108% | COLO 205 colon 88.6%

NC(=O)c1cc(Cl)ccc1NC(=O)c1ccccc1-c1ccccc1
active: COLO 205 colon -14.1%
inactive: NCI-H23 lung 39.9% | NCI-H226 lung 57.7% | NCI-H322M lung 30% | HOP-62 NSCLC 39% | NCI-H460 lung 13.2% | HOP-92 NSCLC 67.7% | A549/ATCC NSCLC 35.6% | 786-0 renal 26.6%

COc1cc(NC(C)CCCN)c2nc(C)ccc2c1Oc1ccc(F)cc1 (stereo unspecified)
inactive: NCI-H23 lung 84.8% | NCI-H226 lung 84.9% | NCI-H322M lung 37.4% | HOP-62 NSCLC 85.8% | NCI-H460 lung 73.8% | HOP-92 NSCLC 50.3% | A549/ATCC NSCLC 90% | 786-0 renal 65.9%
active: COLO 205 colon -45.1%

CC1=C([Se]CC(OC(=O)[C@@H](CSSC(C)(C)C)NC(=O)C(C)(C)C)C(=O)NCCCCCC(=O)OCc2ccccc2)C(=O)c2ccccc2C1=O (stereo partly specified)
inactive: COLO 205 colon 40.4%
active: NCI-H23 lung -30.2% | NCI-H226 lung 3.19% | NCI-H322M lung -22.6% | HOP-62 NSCLC -95% | NCI-H460 lung 1.81% | HOP-92 NSCLC -35.9% | A549/ATCC NSCLC 1.31% | 786-0 renal -55.6%

C/C(=C\CCc1ccoc1)CC/C=C(\C)CCCN1CCSCC1
active: NCI-H322M lung 7.95%
inactive: NCI-H23 lung 64.6% | NCI-H226 lung 80% | HOP-62 NSCLC 97.5% | NCI-H460 lung 10.1% | HOP-92 NSCLC 73.3% | A549/ATCC NSCLC 28.4% | 786-0 renal 91.6% | COLO 205 colon 51.1%

Cc1cnc2nc(-c3ccc(N(C)C)cc3)cn2c1
inactive: NCI-H23 lung 93.2% | NCI-H226 lung 102% | NCI-H322M lung 110% | HOP-62 NSCLC 99.5% | NCI-H460 lung 114% | HOP-92 NSCLC 104% | A549/ATCC NSCLC 95.5% | 786-0 renal 91.5% | COLO 205 colon 120%

c1ccc(-c2n(Cc3ccc4ccccc4c3)cc[n+]2Cc2ccc3ccccc3c2)cc1
inactive: A549/ATCC NSCLC 12.5%
active: NCI-H23 lung -38.7% | NCI-H226 lung -9.03% | NCI-H322M lung 8.84% | HOP-62 NSCLC -44.8% | NCI-H460 lung -78.5% | HOP-92 NSCLC -69.6% | 786-0 renal -80.7% | COLO 205 colon -79.1%

Cc1sc2nc(N3CCCCC3)[nH]c(=O)c2c1C
inactive: NCI-H23 lung 95.8% | NCI-H226 lung 88% | NCI-H322M lung 102% | HOP-62 NSCLC 93.3% | NCI-H460 lung 101% | HOP-92 NSCLC 93.8% | A549/ATCC NSCLC 83.2% | 786-0 renal 94.1% | COLO 205 colon 100%

Cc1cccc2nnc(-c3ccccc3)n12
inactive: NCI-H23 lung 104% | NCI-H226 lung 106% | NCI-H322M lung 104% | HOP-62 NSCLC 125% | NCI-H460 lung 108% | HOP-92 NSCLC 105% | A549/ATCC NSCLC 94.4% | 786-0 renal 94.8% | COLO 205 colon 118%

CC[N+](CCCCCCCCCC[N+](CC)(c1ccccn1)c1ccccn1)(c1ccccn1)c1ccccn1
inactive: NCI-H226 lung 33.2% | HOP-62 NSCLC 10.7% | 786-0 renal 34.5%
active: NCI-H23 lung 1.17% | NCI-H322M lung -15.8% | NCI-H460 lung 0.887% | HOP-92 NSCLC -22.5% | A549/ATCC NSCLC 1.29% | COLO 205 colon -80%

O=C1/C(=C\c2coc3ccccc3c2=O)c2ccccc2N1c1c(Cl)cccc1Cl
inactive: NCI-H23 lung 55.4% | NCI-H226 lung 90.7% | NCI-H322M lung 73.7% | HOP-62 NSCLC 68.2% | NCI-H460 lung 19% | HOP-92 NSCLC 32.1% | A549/ATCC NSCLC 26.6% | 786-0 renal 27% | COLO 205 colon 55.3%

COc1cc(-c2n[nH]nc2-c2ccccn2)cc(OC)c1OC
inactive: NCI-H23 lung 98.2% | NCI-H226 lung 90.3% | NCI-H322M lung 95.8% | HOP-62 NSCLC 97.5% | NCI-H460 lung 104% | HOP-92 NSCLC 86.3% | A549/ATCC NSCLC 65.6% | 786-0 renal 96.4% | COLO 205 colon 119%

CN1CCN(c2nc3scc(-c4ccccc4)c3c(=O)[nH]2)CC1
inactive: NCI-H23 lung 100% | NCI-H226 lung 98.6% | NCI-H322M lung 90.3% | HOP-62 NSCLC 103% | NCI-H460 lung 108% | HOP-92 NSCLC 98.5% | A549/ATCC NSCLC 99% | 786-0 renal 98.3% | COLO 205 colon 99%

COc1ccc2cc(C3=CC(=O)CCC3)ccc2c1
inactive: NCI-H23 lung 91.8% | NCI-H226 lung 55.5% | NCI-H322M lung 93.6% | HOP-62 NSCLC 112% | NCI-H460 lung 110% | HOP-92 NSCLC 83.5% | A549/ATCC NSCLC 82.6% | 786-0 renal 90.5% | COLO 205 colon 99.9%

COc1c(Br)cc(C(c2cc(Br)c(OC)c(Br)c2)c2ccccc2C(=O)O)cc1Br
inactive: NCI-H23 lung 97.3% | NCI-H226 lung 99.8% | NCI-H322M lung 102% | HOP-62 NSCLC 94.1% | NCI-H460 lung 105% | HOP-92 NSCLC 55.7% | A549/ATCC NSCLC 98.7% | 786-0 renal 100% | COLO 205 colon 110%

CCOC(=O)/C=C1/SC(=Nc2ccc(C#N)cc2)N(Cc2ccco2)C1=O
inactive: NCI-H23 lung 70.6% | NCI-H226 lung 70.3% | NCI-H322M lung 95.5% | HOP-62 NSCLC 60.3% | NCI-H460 lung 38.9% | HOP-92 NSCLC 37.2% | A549/ATCC NSCLC 67.2% | 786-0 renal 34.6% | COLO 205 colon 50.2%

OC(c1ccccc1)C(NCc1ccccc1)c1ccccc1 (stereo unspecified)
inactive: NCI-H23 lung 93.5% | NCI-H226 lung 97.7% | NCI-H322M lung 97.8% | HOP-62 NSCLC 90.5% | NCI-H460 lung 100% | HOP-92 NSCLC 71.8% | A549/ATCC NSCLC 101% | 786-0 renal 87.2% | COLO 205 colon 116%

CCSCC1CC(O)(c2ccccc2)C(c2ccccc2)C(c2ccc(Cl)cc2)O1 (stereo unspecified)
inactive: NCI-H23 lung 14.7% | NCI-H322M lung 18% | HOP-62 NSCLC 16.4%
active: NCI-H226 lung -1.26% | NCI-H460 lung -45.8% | HOP-92 NSCLC -3.51% | A549/ATCC NSCLC -23.1% | 786-0 renal 3.26% | COLO 205 colon -100%

CN1CCN(CCCCCN=c2cc3c(=O)n(CCCCCN4CCN(C)CC4)c(=O)c4c(NCCCCCN5CCN(C)CC5)cc5c(O)n(CCCCCN6CCN(C)CC6)c(=O)c2c5c4-3)CC1
inactive: NCI-H23 lung 34.1% | HOP-62 NSCLC 14.6% | 786-0 renal 92.9%
active: NCI-H226 lung 0.125% | NCI-H322M lung -23.2% | NCI-H460 lung 5.16% | HOP-92 NSCLC 2.86% | A549/ATCC NSCLC 5.01% | COLO 205 colon -15.4%

O=[N+]([O-])c1ccc(NS(=O)(=O)c2ccc(Cl)c(Cl)c2)cc1
active: HOP-92 NSCLC -1.71%
inactive: NCI-H23 lung 81.5% | NCI-H226 lung 82.5% | NCI-H322M lung 111% | HOP-62 NSCLC 82% | NCI-H460 lung 77.7% | A549/ATCC NSCLC 75.1% | 786-0 renal 76.5% | COLO 205 colon 122%

O=C1/C(=C/c2ccc(F)cc2)Cc2ccccc21
inactive: NCI-H23 lung 99.7% | NCI-H226 lung 94.2% | NCI-H322M lung 95.2% | HOP-62 NSCLC 96.2% | NCI-H460 lung 103% | HOP-92 NSCLC 80.4% | A549/ATCC NSCLC 91.7% | 786-0 renal 96% | COLO 205 colon 115%

COc1ccccc1NC(=O)c1sc2nc3c(cc2c1N)C(=O)CCC3
inactive: NCI-H23 lung 66.7% | NCI-H226 lung 76.2% | NCI-H322M lung 59.7% | HOP-62 NSCLC 100% | NCI-H460 lung 19.3% | HOP-92 NSCLC 37.5% | A549/ATCC NSCLC 34.2% | 786-0 renal 89.1% | COLO 205 colon 26.4%

O=C(O)CNC(=O)C1(N2C(=O)c3ccccc3C2=O)CCCC1
inactive: NCI-H23 lung 101% | NCI-H226 lung 96.7% | NCI-H322M lung 106% | HOP-62 NSCLC 110% | NCI-H460 lung 113% | HOP-92 NSCLC 124% | A549/ATCC NSCLC 99% | 786-0 renal 94.1% | COLO 205 colon 112%

CN(C)c1ccc(-n2nc3ccccc3n2)cc1
inactive: NCI-H23 lung 95.6% | NCI-H226 lung 86.4% | NCI-H322M lung 111% | HOP-62 NSCLC 78% | NCI-H460 lung 105% | HOP-92 NSCLC 86.9% | A549/ATCC NSCLC 92.3% | 786-0 renal 83.3% | COLO 205 colon 102%
